For 51 compounds, Percent Effect results are on record in ChEMBL document CHEMBL3988442, “University of Dundee, Small-Polar-MMV Screening Library” (2021).

For test [1], the target named is T1, Aspartate--tRNA(Asp/Asn) ligase (Mycobacterium tuberculosis (strain ATCC 25618 / H37Rv)) (UniProt P9WFW3). Also: in the data most compounds retested in dose-response had high values.
T1 sequence (whole entry): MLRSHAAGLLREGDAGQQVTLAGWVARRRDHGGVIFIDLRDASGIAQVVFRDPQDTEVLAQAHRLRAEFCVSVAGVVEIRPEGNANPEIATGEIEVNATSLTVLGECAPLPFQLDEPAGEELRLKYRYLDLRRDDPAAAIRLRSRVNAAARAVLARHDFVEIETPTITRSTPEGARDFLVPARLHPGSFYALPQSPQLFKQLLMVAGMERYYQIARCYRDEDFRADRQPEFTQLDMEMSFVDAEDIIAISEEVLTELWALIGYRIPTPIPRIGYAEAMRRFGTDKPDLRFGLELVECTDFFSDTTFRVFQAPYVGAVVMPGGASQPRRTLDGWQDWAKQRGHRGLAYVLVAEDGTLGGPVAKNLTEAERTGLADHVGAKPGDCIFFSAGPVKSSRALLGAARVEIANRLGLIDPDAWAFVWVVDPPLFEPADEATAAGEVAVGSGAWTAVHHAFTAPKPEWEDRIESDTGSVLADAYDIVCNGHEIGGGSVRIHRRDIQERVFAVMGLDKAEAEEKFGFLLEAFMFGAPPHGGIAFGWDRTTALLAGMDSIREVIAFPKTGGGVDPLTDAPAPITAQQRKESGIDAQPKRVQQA
Kind of test: Assay for Asp RNA synthetase-1 from Mycobacterium tuberculosis. Format: functional. On the set-up: scale not given: direction of the effect not stated beside the values. Particulars: 30 µM.

Test [2] deals with Shiga toxin 2 (Escherichia coli O157:H7) (UniProt P09385+P09386). Kind of test: E. coli 0.157:H7 Shiga Toxin SOP - stx2 screening assay. In kind it is functional. Also noted: scale not given: direction of the effect not stated beside the values. Particulars: 30 µM.

With `Fc1ccc(CN2CCO[C@H]3[C@H](OCC4CC4)CC[C@@H]32)cc1`, the results for the Percent Effect in test [1] and in test [2] were -1.08% and 3.83%, respectively.

As for `COc1ccsc1C(=O)N1CCCC(n2nc(C)nc2C)C1` (configuration not stated), the Percent Effect in test [1] amounted to 0.571%; in test [2] it was 6.02%.

Consider `OCCN1CCN(Cc2coc(-c3ccc(Cl)cc3)n2)CC1`, for which the Percent Effect was determined as 4.16% in test [1] and 3.75% in test [2].

Turning to `CC(C)c1nc(CC(=O)Nc2nc(CN3CCCCCC3)cs2)cs1`, the Percent Effect was -0.836% in test [1] and -37.6% in test [2].

As for `COCCN1CCC2(CCN(Cc3nccs3)CC2)C1=O`, the Percent Effect is 3.12% in test [1] and -8.73% in test [2].

With `Cc1nc(C(=O)N2CCCC(c3cccc(-n4ccnc4)n3)C2)co1` (configuration not stated), the Percent Effect in test [1] is -0.67%; in test [2], 3.79%.

For `COc1ccc(CN2CCC[C@@H]3CN(C(=O)c4ccco4)C[C@@H]32)cc1`, the Percent Effect in test [1] was 5.87%; in test [2] it was 0.332%.

As for `COc1ccc(CN2CCN(C(C)=O)CC3(CC(=O)N(C)C3)C2)cc1` (configuration not stated), the figures for the Percent Effect in test [1] and in test [2] were 1.68% and -5.8%, respectively.

For `CC(C)c1cnc(CNc2c(F)cccc2-n2cccn2)o1`, the Percent Effect in test [1] is -0.919%; in test [2], 9.22%.

Turning to `O=C(Nc1ccccn1)C1CC(=O)N(Cc2ccccn2)C1` (configuration not stated), the Percent Effect was 2.43% in test [1] and -18.5% in test [2].

Regarding `CC1(C)OCC(CNC(=O)c2cnn(-c3cc(Cl)ccc3Cl)c2N)O1` (configuration not stated), the Percent Effect was -2.66% in test [1] and 17.5% in test [2].

Take `CN(C)CC(=O)N1CCC2(CC1)COC(COc1ccccn1)C2` (configuration not stated): the Percent Effect was 2.27% in test [1] and -20.6% in test [2].

As for `CCCc1noc(CN(C)C(=O)C2COc3ccccc3C2)n1` (configuration not stated), the Percent Effect was 1.75% in test [1] and -22.5% in test [2].

As to `Cc1nccn1C1CCCN(C(=O)c2ccc3c(c2)nnn3C)C1` (configuration not stated), the Percent Effect in test [1] is -1.94%; in test [2], 16.2%.

As for `COCCCNC(=O)CN(C)C(=O)c1cc(C)ccc1O`, the Percent Effect in test [1] was 0.583%; in test [2], 14.3%.

In the case of `Cc1cc(C)n(CC2CCCCN2Cc2cscn2)n1` (configuration not stated), the Percent Effect is -3.34% in test [1] and 25.2% in test [2].

On to `Cc1nc2c(c(C)c1CC(=O)Nc1cccc(C#N)c1)c(=O)[nH]n2C`, for which the Percent Effect came out at 4.67% in test [1] and 5.09% in test [2].

`CC(C)(O)C1CCN(C(=O)Nc2nc(-c3ccccc3)ns2)CC1`: the Percent Effect is 1.51% in test [1] and -6.7% in test [2].

As to `COc1ccccc1CCNC(=O)CN1CCCC1c1noc(C)n1` (configuration not stated), the Percent Effect in test [1] is -3.12%; in test [2], 34.4%.

Regarding `CN(Cc1ccc(N2CCCCC2)cc1)Cc1noc(C(C)(C)C)n1`, the figures for the Percent Effect in test [1] and in test [2] were 1.93% and -7.66%, respectively.

On to `O=S(=O)(C1CC1)N1CCO[C@H]2[C@H](OCC3CCCC3)CC[C@@H]21`, for which the Percent Effect was found to be 0.291% in test [1] and 8.36% in test [2].

On to `CNS(=O)(=O)Cc1ccc(CNC(=O)c2ccc(C)[nH]c2=O)cc1`, for which the Percent Effect in test [1] is -0.577%; in test [2] it was -39.3%.

Take `CN(C)CCN1CCCC12CCN(C(=O)c1cnccn1)CC2`: the Percent Effect in test [1] stood at 1.96%; in test [2] it was 0.984%.

As for `CC(NC(=O)CNCCn1cccn1)c1ccc2c(c1)OCCO2` (configuration not stated), the Percent Effect in test [1] is -3.06%; in test [2], 8.04%.

In the case of `O=C(Nc1nc2c(s1)CCC2)c1cccnc1N1CCOCC1`, the Percent Effect was -4.4% in test [1] and -10.3% in test [2].

As to `Cc1cc(C2CCCN(C(=O)c3cnccn3)C2)ccn1` (configuration not stated), the Percent Effect in test [1] is -0.521%; in test [2], -14.3%.

Turning to `Cc1nn(C)c(C)c1CNCc1ccc(N2CCOCC2)nc1`, the Percent Effect in test [1] is 2.11%; in test [2] it was -24.1%.

Take `CCc1nc2n(n1)CC(NCc1noc(-c3ccccc3)n1)CC2` (configuration not stated): the figures for the Percent Effect in test [1] and in test [2] were -2.95% and -17.9%, respectively.

On to `CCn1c(=O)nc2n1C(=O)N(c1cccc(Cl)c1)C2`, for which the Percent Effect is 0.929% in test [1] and -43.9% in test [2].

For `CC(C)Cc1noc(CN2CCN(CCOc3ccc(Cl)cc3)CC2)n1`, the Percent Effect came to 0.745% in test [1] and 10.8% in test [2].

Regarding `Cc1cc(CN2CCN(CCOc3cccc(C#N)c3)CC2)no1`, the values for the Percent Effect in test [1] and in test [2] were 2.73% and 20.5%, respectively.

Regarding `O=C1NCC2(CCCN(Cc3ccc(Cl)s3)C2)Oc2ccccc21` (configuration not stated), the Percent Effect in test [1] was -6.49%; in test [2], -53.7%.

On to `COc1ccc(CN(C)C(=O)CCC(=O)c2cccs2)c(OC)c1OC`, for which the Percent Effect in test [1] was found to be 1%; in test [2] it was 0.732%.

`CNC(=O)[C@H]1CO[C@H]2CCN(Cc3ccc4ccccc4n3)C[C@H]2C1`: the Percent Effect was 2.46% in test [1] and -3.36% in test [2].

Take `COCCNC(=O)c1cc2c(s1)CCN2C(=O)c1ccccc1`: the Percent Effect in test [1] is 0.0582%; in test [2], -56.3%.

Take `CC(NC(=O)NCCCNS(C)(=O)=O)c1ccncc1` (configuration not stated): the Percent Effect is -3.27% in test [1] and -2.62% in test [2].

For the compound `CCOc1ccc(Cl)c(C(=O)N2CCN(C(=O)c3ccoc3C)CC2)n1`, the Percent Effect in test [1] is -4.19%; in test [2] it was -1.17%.

Take `Cn1cc(C(=O)N2CCCC(Cc3nccs3)C2)cn1` (configuration not stated): the Percent Effect in test [1] amounted to 2.4%; in test [2], 14.9%.

Regarding `CC1CCN(S(=O)(=O)NCc2ccccc2Cn2cncn2)CC1`, the Percent Effect in test [1] is -6.51%; in test [2], 4.16%.

Regarding `O=C1NCCN(CC2CC2)C12CCN(Cc1ccco1)CC2`, the results for the Percent Effect in test [1] and in test [2] were 24.3% and -8.3%, respectively.

Consider `CN(C)C(=O)CN1CCCCC1c1nc(N)ncc1-c1ccccc1` (configuration not stated), for which the values for the Percent Effect in test [1] and in test [2] were -1.04% and 1.46%, respectively.

For `C[C@@H]1CN(C(=O)c2ccc(C#N)nc2)CC[C@@]1(O)C1CCOCC1`, the Percent Effect was -2.71% in test [1] and -2.97% in test [2].

On to `CC(NC(=O)NCCN1CCCCCC1=O)c1nncn1C` (configuration not stated), for which the Percent Effect in test [1] was -7.63%; in test [2], -18.6%.

Take `Cn1cc(CN2CCC3(C2)CN(Cc2ccsc2)C3)cn1`: the Percent Effect in test [1] is 1.9%; in test [2], -10.4%.

In the case of `O=C(c1cc(Cl)c2c(c1)OCO2)N1CCN(c2ccccn2)CC1`, the figures for the Percent Effect in test [1] and in test [2] were -0.949% and 18.3%, respectively.

For `COc1c(CNCc2cccc(CS(C)(=O)=O)c2)c(C)nn1C`, the figures for the Percent Effect in test [1] and in test [2] were 1.7% and 20.4%, respectively.

For the compound `Cc1cnn(CCNCc2csc(-c3cccs3)n2)c1`, the Percent Effect is -6.55% in test [1] and 19.3% in test [2].

With `O=S(=O)(Cc1ccccc1)NCc1ccco1`, the Percent Effect in test [1] was -3.04%; in test [2] it was 4.92%.

With `CCc1ncncc1C(=O)N1CCOC(c2nc(C)n[nH]2)C1` (configuration not stated), the Percent Effect in test [1] is -4.06%; in test [2], 0.443%.

Regarding `CC(C)c1nc(C2CCCN2CC(=O)Nc2ccc(Cl)cn2)no1` (configuration not stated), the Percent Effect in test [1] is -6.33%; in test [2], 9.53%.

In the case of `CCOc1ccc(Cl)cc1CNCCCn1ccnc1`, the values for the Percent Effect in test [1] and in test [2] were 0.842% and -32.5%, respectively.
